Test [1] has as its system Wnt5a (protein binding on small-molecule microarray). Briefly: small molecules binding Wnt5a protein – biophysical, small-molecule microarray, 635/667 nm fluorescence, primary screen (AID 1142).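 Further: fluorescence read at 667 nm with signal to noise per printed feature.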 To be noted: 635 nm fluorescence, higher = more signal.
Test [2] in a line: ATP-based viability of Huh7 replicon cells – cell-based, CellTiter-Glo luminescence, basal, 48 h, cytotoxicity control for HCV replication inhibitor project, primary screen (AID 1143).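 Further: Huh7 hepatoma cells carrying a hepatitis C replication reporter with no stimulus; test concentration not given here.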 The conditions noted are these: higher = more signal, called active from +8 up or from −8 down.
Test [3] in a line: Pseudomonas biofilm growth suppression – PAO1 strain, BacTiter-Glo luminescence, LB-PBS, primary screen (AID 1144). To be noted: P. aeruginosa PAO1 biofilm, 12 h, higher = more signal.
Test [4] in a line: basal CRE-LacZ reporter activity in PC12 – cell-based, unstimulated, primary screen (AID 1145). To be noted: no forskolin, luminescence, 4.5 h, higher = more signal, called active from +8 up or from −8 down.
A short description of test [5]: forskolin-driven CRE-LacZ activity in PC12 – cell-based, CRE-LacZ reporter, forskolin-stimulated, primary screen (AID 1146).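 Further: PC12 cells with 6xCRE LacZ reporter stimulated by forskolin 10 µM; beta-galactosidase reporter signal reflecting CREB driven transcription.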 To be noted: luminescence, 4.5 h, higher = more signal, called active from +8 up or from −8 down.
The target of test [6] is Streptavidin (Streptomyces avidinii) (UniProt P22629). Briefly: compounds binding control protein streptavidin – biophysical, small-molecule microarray, 635/667 nm fluorescence, artefact control for SMM compound annotation, primary screen (AID 1147).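 Further: signal reflects streptavidin binding to arrayed compounds as a control protein.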 To be noted: higher = more signal.
Sequence of Streptavidin (Streptomyces avidinii) (P22629 whole entry, looked up): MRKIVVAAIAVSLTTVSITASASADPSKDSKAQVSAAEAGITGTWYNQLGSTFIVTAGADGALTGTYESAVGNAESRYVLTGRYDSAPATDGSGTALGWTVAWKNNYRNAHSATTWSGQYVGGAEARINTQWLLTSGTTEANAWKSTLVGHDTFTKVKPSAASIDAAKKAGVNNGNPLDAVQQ
A short description of test [7]: probe aInhba binding on compound microarray – biochemical, small-molecule microarray, 635/667 nm fluorescence, primary screen (AID 1148).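 Further: score merges 667nm spot fluorescence with signal-to-noise for antibody binding to printed compounds.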 The conditions noted are these: higher = more signal.
Test [8] concerns the target Torsin-1A (Homo sapiens) (UniProt O14656). The test is described as follows: TOR1A wild-type binding on microarray – cell lysate, small-molecule microarray, lysate, 635/667 nm, primary screen (AID 1149). The conditions noted are these: COS7 hTOR1A-WT lysate, 635 nm fluorescence, higher = more signal.
Test [9] has the same target. The test is described as follows: torsin A mutant lysate binding on microarrays – cell lysate, small-molecule microarray, COS7 lysate, 635/667 nm fluorescence, primary screen (AID 1150).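 Further: score pools 667 nm emission and signal to noise measuring lysate protein binding.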 The conditions noted are these: COS7 hTOR1A mutant lysate, 635 nm fluorescence, higher = more signal.
Test [10] deals with Sonic hedgehog protein (Shh). Briefly: Sonic hedgehog microarray binding compounds – biochemical, small-molecule microarray, 635/667 nm fluorescence, primary screen (AID 1151).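 Further: Shh protein binding to compounds spotted on small-molecule microarray slides; score combines spot fluorescence intensity with signal-to-noise across triplicate slides.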 The conditions noted are these: 635 nm fluorescence, higher = more signal.

Active and inactive are the calls of the source. Unless noted, how the calls were made is not given here.

Sequence of Torsin-1A (Homo sapiens) (O14656 whole entry, looked up): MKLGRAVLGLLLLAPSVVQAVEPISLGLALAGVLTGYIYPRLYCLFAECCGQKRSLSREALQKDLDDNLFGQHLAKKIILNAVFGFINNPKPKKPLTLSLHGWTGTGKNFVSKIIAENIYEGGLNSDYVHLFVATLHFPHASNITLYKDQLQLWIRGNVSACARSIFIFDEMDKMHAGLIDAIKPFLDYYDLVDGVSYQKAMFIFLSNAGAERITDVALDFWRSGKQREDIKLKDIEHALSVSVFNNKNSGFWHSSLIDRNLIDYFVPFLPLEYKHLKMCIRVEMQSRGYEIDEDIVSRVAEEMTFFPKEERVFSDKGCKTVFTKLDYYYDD

Consider `COC(=O)[C@@]1(Cc2ccc(F)cc2)[C@H]2c3cc(C(=O)N4CCCC4)n(CCc4ccc(OC)c(Br)c4)c3C[C@H]2CN1C(=O)c1ccccc1`, for which the composite z-score in test [1] was 0.375; in [6], 2.46; in test [7] it was 0.431; in the test with Torsin-1A (Homo sapiens) [8], 0.17; with Torsin-1A (Homo sapiens) [9], 0.858; in test [10], -0.328. Moreover, the z-score in [2] is -3.82 (inactive); in [3] it was 0.839 (inactive); in test [4], 0.0109 (inactive); in test [5], -1.14 (inactive).
For `COc1ccc([Si](C)(C)[C@@H]2[C@@H](CC(=O)N3Cc4ccccc4C[C@H]3CO)O[C@]3(C(=O)N(Cc4cccc(N5C(=O)COc6ccccc65)c4)c4ccccc43)[C@H]2C)cc1`, the composite z-score is -0.0857 in test [1]; 0.535 in test [6]; -0.18 in test [7]; 0.718 with Torsin-1A (Homo sapiens) [8]; 0.301 in the test with Torsin-1A (Homo sapiens) [9]; 1.57 in [10]. Besides, the z-score in [2] is -4.33 (inactive); in test [3], -0.219 (inactive); in test [4] it was 3.56 (inactive); in test [5], -0.431 (inactive).
With `OCCCc1cc[n+](Cc2cccc(OC(F)(F)F)c2)cc1`, the composite z-score is 0.012 in test [1]; 0.274 in test [6]; -0.0538 in [7]; 1.03 with Torsin-1A (Homo sapiens) [8]; 1.59 with Torsin-1A (Homo sapiens) [9]; 1.82 in [10]. For the same compound, the z-score in test [2] was -1.79 (inactive); in test [3], -0.781 (inactive); in test [4], -0.374 (inactive); in test [5], 1.69 (inactive).
Take `CC(=O)n1cc(C(O)C2C=CC3C(=O)N(c4ccccc4)C(=O)C3N2Nc2ccc(C#N)cc2)c2ccccc21` (stereo not given): the composite z-score in test [1] was 0.523; in test [6], 0.846; in [7] it was 0.11; in the test with Torsin-1A (Homo sapiens) [8], -0.467; with Torsin-1A (Homo sapiens) [9], 0.522; in [10] it was -0.38. Besides, the z-score is 0.853 (inactive) in [2], -0.935 (inactive) in test [3], -0.512 (inactive) in [4] and 0.1 (inactive) in test [5].
As for `O=C1O[C@H](c2ccccc2)[C@H](c2ccccc2)N2[C@H]1[C@@H](C(=O)N1CCCCCCC1)[C@]1(C(=O)Nc3ccc(C#CC4=CCCCC4)cc31)[C@H]2c1ccc(O)cc1`, the composite z-score in test [1] came out at 2.45; in [6], 4.23; in test [7] it was 1.98; in the test with Torsin-1A (Homo sapiens) [8] it was 3.97; with Torsin-1A (Homo sapiens) [9], 3.82; in test [10], 2.29. Besides, the z-score in test [2] is -5.14 (inactive); in test [3], -1.54 (inactive); in test [4], -1.43 (inactive); in [5], -0.464 (inactive).
`COCCCNC(=O)[C@@]1(Cc2ccccc2I)c2ccccc2C(=O)N(Cc2ccccc2)[C@H]1c1ccc(CO)cc1`: the composite z-score in test [1] was -0.433; in [6] it was -1.38; in test [7], -0.176; with Torsin-1A (Homo sapiens) [8] it was -0.79; with Torsin-1A (Homo sapiens) [9], -0.332; in [10], -0.892. Besides, the z-score in [2] is -2.44 (inactive); in test [3], 0.202 (inactive); in [4] it was 0.145 (inactive); in test [5] it was -1.06 (inactive).
Consider `CC1CC/C=C\[C@H]2OC34C=CCN(CCN5CCOCC5)C(=O)[C@H]3N(CCCCCO)C(=O)[C@@H]4C2C(=O)O1` (stereo not given in full), for which the composite z-score was 0.06 in test [1]; -0.488 in test [6]; -0.327 in [7]; -0.0591 in the test with Torsin-1A (Homo sapiens) [8]; -0.352 with Torsin-1A (Homo sapiens) [9]; 0.322 in test [10]. Moreover, the z-score in [2] was 0.362 (inactive); in test [3] it was 0.658 (inactive); in test [4] it was 0.0645 (inactive); in test [5], 0.259 (inactive).
Take `CC(C)(C)OC(=O)CC[C@@]1(C(=O)NCC(O)CO)N=C(c2ccc(OCCCO)cc2)O[C@@H]1c1ccccc1` (stereo not given in full): the composite z-score in test [1] is 0.0271; in test [6], -0.0256; in [7], -0.0361; with Torsin-1A (Homo sapiens) [8], 1.07; with Torsin-1A (Homo sapiens) [9] it was 1.01; in test [10], -0.887. Also, the z-score in test [2] is 0.496 (inactive); in test [3], -1.15 (inactive); in [4], 2.06 (inactive); in test [5] it was -0.904 (inactive).
Regarding `C=CC[C@@]1(C(=O)OC)N=C(c2ccc(OCCCO)cc2)O[C@@H]1c1ccccc1CN=[N+]=[N-]`, the composite z-score in test [1] was 0.0122; in test [6], -0.233; in test [7], -0.212; with Torsin-1A (Homo sapiens) [8] it was 0.0478; with Torsin-1A (Homo sapiens) [9], -0.249; in [10] it was 0.838. Further, the z-score in [2] was -4.22 (inactive); in [3] it was -0.88 (inactive); in test [4], -1.03 (inactive); in [5], -1.5 (inactive).
With `O=C(NCC(F)(F)F)[C@@H]1c2ccccc2C(=O)N(Cc2ccccc2)[C@H]1c1ccc(CO)cc1`, the composite z-score in test [1] was -0.18; in [6], -0.27; in test [7], -0.214; in the test with Torsin-1A (Homo sapiens) [8], 0.111; with Torsin-1A (Homo sapiens) [9], 0.0036; in test [10] it was -0.911. The z-score in test [2] was -0.223 (inactive); in [3], -0.0791 (inactive); in test [4], -0.269 (inactive); in test [5], -0.461 (inactive).
In the case of `C=CCN1Cc2ccccc2C[C@@]2(COC(c3ccc(OCCCO)cc3)=N2)C1=O`, the composite z-score turned out to be 0.253 in test [1]; 0.112 in [6]; 0.185 in test [7]; 0.729 in the test with Torsin-1A (Homo sapiens) [8]; 0.827 in the test with Torsin-1A (Homo sapiens) [9]; 0.521 in test [10]. The z-score is -2.99 (inactive) in test [2], -0.547 (inactive) in [3], 3.21 (inactive) in [4] and -1.41 (inactive) in test [5].
Regarding `O=C1C[C@@](C(=O)O)(c2ccc([N+](=O)[O-])cc2)[C@@H](c2ccc(CO)cc2I)N1CC12CC3CC(CC(C3)C1)C2`, the composite z-score in test [1] is 0.0743; in [6] it was 0.975; in test [7], -0.12; with Torsin-1A (Homo sapiens) [8], 0.663; with Torsin-1A (Homo sapiens) [9], 0.381; in test [10], 0.617. The z-score in test [2] is -5.39 (inactive); in test [3], -0.142 (inactive); in test [4] it was 0.468 (inactive); in test [5] it was 3.72 (inactive).
Regarding `COC(=O)[C@@]1(Cc2ccc(F)cc2)[C@H]2c3cc(C(=O)N(C)C)n(Cc4ccccn4)c3C[C@H]2CN1C(=O)c1ccccc1`, the composite z-score was -0.0131 in test [1]; 0.751 in test [6]; 0.349 in test [7]; 1.17 in the test with Torsin-1A (Homo sapiens) [8]; 1.05 in the test with Torsin-1A (Homo sapiens) [9]; -0.285 in test [10]. The z-score in test [2] was -1.17 (inactive); in test [3], -0.75 (inactive); in [4], -0.947 (inactive); in test [5], 0.431 (inactive).

Source of the values: PubChem BioAssay.
